Reference: PubChem BioAssay AID1159580 (chemical genetic matrix, 2015)
The campaign covered roughly 5,500 compounds. About 2,000 (36%) were called active. Inconclusive results (about 18%) are left out. Cut-off read from the data, not from the text of the source: active = normalized growth mostly below about 0.91 (no sharp cut-off); inconclusive = no clear call, values can overlap the other calls; inactive = mostly above about 0.92. Some of the results follow.

Assay: chemical genetic growth profiling, strain panel (AID 1159580);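 note: tested at 20 µM; growth read once vehicle control cultures reached saturation at 30 °C; 1 = growth at the plate median or of vehicle wells; lower values mean less growth of the strain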
Details: growth OD

Measured: normalized growth

COC(=O)C1[C@H]2C[C@H]3c4[nH]c5ccccc5c4CCN3C[C@@H]2CC[C@@H]1O (some centres not stated)
inactive: S. cerevisiae deletion strains, locus YJR075W, strain HOC1, active compounds read low 1.02 | S. cerevisiae deletion strains, locus YKL009W, strain mrt4, active compounds read low 0.996 | S. cerevisiae deletion strains, locus YKL068W, active compounds read low 1.01 | S. cerevisiae deletion strains, locus YKL085W, strain MDH1 (second series), active compounds read low 1.01 | S. cerevisiae deletion strains, locus YKL085W, strain MDH1, active compounds read low 1.01 | S. cerevisiae deletion strains, locus YKL160W, strain elf1, active compounds read low 0.987 | S. cerevisiae deletion strains, locus YKL190W, strain CNB1, active compounds read low 1.02 | S. cerevisiae deletion strains, locus YKR001C, strain vps1, active compounds read low 1.02 | S. cerevisiae deletion strains, locus YKR026C, strain gcn3, active compounds read low 0.971 | S. cerevisiae deletion strains, locus YKR091W, strain srl3, active compounds read low 0.985 | S. cerevisiae deletion strains, locus YLL001W, strain dnm1, active compounds read low 0.984 | S. cerevisiae deletion strains, locus YLL026W, active compounds read low 0.965 | S. cerevisiae deletion strains, locus YLL041C, strain sdh2, active compounds read low 0.974 | S. cerevisiae deletion strains, locus YLR027C, strain aat2, active compounds read low 0.988 | S. cerevisiae deletion strains, locus YLR039C, strain RIC1, active compounds read low 1.02 | S. cerevisiae deletion strains, locus YLR058C, strain SHM2, active compounds read low 1.01 | S. cerevisiae deletion strains, locus YLR102C, strain apc9, active compounds read low 1.02 | S. cerevisiae deletion strains, locus YLR113W, strain HOG1, active compounds read low 1.01 | S. cerevisiae deletion strains, locus YLR221C, strain rsa3, active compounds read low 1.01 | S. cerevisiae deletion strains, locus YLR258W, strain gsy2, active compounds read low 0.98 | S. cerevisiae deletion strains, locus YLR262C, strain YPT6 (second series), active compounds read low 0.974 | S. cerevisiae deletion strains, locus YLR262C, strain YPT6, active compounds read low 1 | S. cerevisiae deletion strains, locus YLR268W, strain sec22, active compounds read low 1.06 | S. cerevisiae deletion strains, locus YLR320W, strain mms22, active compounds read low 1.02 | S. cerevisiae deletion strains, locus YLR330W, strain CHS5, active compounds read low 1.01 | S. cerevisiae deletion strains, locus YLR342W, strain FKS1 (second series), active compounds read low 1 | S. cerevisiae deletion strains, locus YLR342W, strain FKS1, active compounds read low 0.981 | S. cerevisiae deletion strains, locus YLR357W, strain rsc2, active compounds read low 0.985 | S. cerevisiae deletion strains, locus YLR370C, strain arc18, active compounds read low 0.965 | S. cerevisiae deletion strains, locus YLR371W, strain rom2, active compounds read low 1.02 | S. cerevisiae deletion strains, locus YLR384C, strain iki3, active compounds read low 0.969 | S. cerevisiae deletion strains, locus YLR418C, strain cdc73, active compounds read low 1.02 | S. cerevisiae deletion strains, locus YML016C, strain PPZ1, active compounds read low 1.01 | S. cerevisiae deletion strains, locus YML032C, strain rad52, active compounds read low 1.03 | S. cerevisiae deletion strains, locus YML120C, strain ndi1, active compounds read low 0.966 | S. cerevisiae deletion strains, locus YML124C, strain tub3, active compounds read low 1.01 | S. cerevisiae deletion strains, locus YMR058W, strain fet3, active compounds read low 0.974 | S. cerevisiae deletion strains, locus YMR078C, strain ctf18, active compounds read low 1.01 | S. cerevisiae deletion strains, locus YMR125W, strain sto1, active compounds read low 0.981 | S. cerevisiae deletion strains, locus YMR129W, active compounds read low 0.988 | S. cerevisiae deletion strains, locus YMR205C, strain PFK2, active compounds read low 0.991 | S. cerevisiae deletion strains, locus YMR223W, strain ubp8, active compounds read low 1.01 | S. cerevisiae deletion strains, locus YMR231W, strain pep5, active compounds read low 0.978 | S. cerevisiae deletion strains, locus YMR263W, strain SAP30, active compounds read low 1.03 | S. cerevisiae deletion strains, locus YMR307W, strain GAS1, active compounds read low 0.952 | S. cerevisiae deletion strains, locus YNL067W, strain RPL9B, active compounds read low 1.03 | S. cerevisiae deletion strains, locus YNL071W, strain lat1, active compounds read low 0.976 | S. cerevisiae deletion strains, locus YNL128W, strain TEP1, active compounds read low 1.02 | S. cerevisiae deletion strains, locus YNL153C, strain GIM3, active compounds read low 1.01 | S. cerevisiae deletion strains, locus YNL183C, strain NPR1, active compounds read low 0.981 | S. cerevisiae deletion strains, locus YNL209W, strain ssb2, active compounds read low 0.959 | S. cerevisiae deletion strains, locus YNL233W, strain BNI4, active compounds read low 1.01 | S. cerevisiae deletion strains, locus YNL248C, strain rpa49, active compounds read low 0.998 | S. cerevisiae deletion strains, locus YNL250W, strain rad50, active compounds read low 1.02 | S. cerevisiae deletion strains, locus YNL271C, strain bni1, active compounds read low 1.02 | S. cerevisiae deletion strains, locus YNL298W, strain CLA4, active compounds read low 1.02 | S. cerevisiae deletion strains, locus YNL307C, strain MCK1, active compounds read low 1.02 | S. cerevisiae deletion strains, locus YNL322C, strain KRE1 (second series), active compounds read low 0.973 | S. cerevisiae deletion strains, locus YNL322C, strain KRE1, active compounds read low 1.02 | S. cerevisiae deletion strains, locus YNR049C, strain mso1, active compounds read low 0.97 | S. cerevisiae deletion strains, locus YNR052C, strain pop2, active compounds read low 1.02 | S. cerevisiae deletion strains, locus YOL006C, strain TOP1, active compounds read low 1.06 | S. cerevisiae deletion strains, locus YOL012C, strain htz1 0.74 | S. cerevisiae deletion strains, locus YOL147C, strain pex11, active compounds read low 1.02 | S. cerevisiae deletion strains, locus YOR001W, strain rrp6, active compounds read low 0.961 | S. cerevisiae deletion strains, locus YOR061W, strain CKA2, active compounds read low 1.01 | S. cerevisiae deletion strains, locus YOR069W, strain VPS5, active compounds read low 1.01 | S. cerevisiae deletion strains, locus YOR070C, strain gyp1, active compounds read low 0.983 | S. cerevisiae deletion strains, locus YOR080W, strain dia2, active compounds read low 0.934 | S. cerevisiae deletion strains, locus YOR083W, strain WHI5, active compounds read low 0.979 | S. cerevisiae deletion strains, locus YOR106W, strain vam3, active compounds read low 0.949 | S. cerevisiae deletion strains, locus YOR136W, strain idh2, active compounds read low 1.02 | S. cerevisiae deletion strains, locus YOR144C, strain elg1, active compounds read low 1.01 | S. cerevisiae deletion strains, locus YOR184W, strain ser1, active compounds read low 1.01 | S. cerevisiae deletion strains, locus YOR231W, strain MKK1, active compounds read low 1.02 | S. cerevisiae deletion strains, locus YOR265W, strain rbl2, active compounds read low 0.978 | S. cerevisiae deletion strains, locus YOR270C, strain vph1, active compounds read low 0.935 | S. cerevisiae deletion strains, locus YOR290C, strain snf2, active compounds read low 0.974 | S. cerevisiae deletion strains, locus YOR316C, strain cot1, active compounds read low 1.02 | S. cerevisiae deletion strains, locus YPL051W, strain arl3, active compounds read low 0.961 | S. cerevisiae deletion strains, locus YPL055C, strain LGE1, active compounds read low 1.02 | S. cerevisiae deletion strains, locus YPL078C, strain atp4, active compounds read low 0.963 | S. cerevisiae deletion strains, locus YPL106C, strain sse1, active compounds read low 0.906 | S. cerevisiae deletion strains, locus YPL240C, strain hsp82, active compounds read low 0.995 | S. cerevisiae deletion strains, locus YPL241C, strain CIN2, active compounds read low 1.01 | S. cerevisiae deletion strains, locus YPL256C, strain CLN2, active compounds read low 0.998 | S. cerevisiae deletion strains, locus YPR119W, strain clb2, active compounds read low 1.02 | S. cerevisiae deletion strains, locus YPR141C, strain kar3, active compounds read low 1.02 | S. cerevisiae deletion strains, locus YPR163C, strain tif3, active compounds read low 1.02 | S. cerevisiae deletion strains, locus YPR167C, strain met16, active compounds read low 1.02 | S. cerevisiae deletion strains, strain wtn01, active compounds read low 1.04 | S. cerevisiae strains, strain wild type, active compounds read low 1
